Laboratory results reported in the supplement of paper PMC3414501.
Counter-ions that a name gives are not always drawn. Unmarked numbers belong to inactive results.

Tests used:
[1] = test system: S. cerevisiae SK1 pCDA2-eGFP (USY613), sporulating; assay: CDA2-GFP sporulation assay sensitivity score (z-score vs DMSO controls); higher = stronger inhibition of sporulation, active = hit call of the paper;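 also: active if sensitivity score above 5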
[2] = test system: S. cerevisiae NKY1551 his4x/his4B, sporulating; assay: HIS4 meiotic recombination assay sensitivity score (z-score vs DMSO controls); higher = stronger inhibition of sporulation/recombination, active = hit call of the paper;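 also: active if sensitivity score above 5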
[3] = test system: S. cerevisiae AD1-9 (efflux-pump deficient), vegetative growth in YPD; assay: growth sensitivity score (doubling time z-score vs DMSO controls); higher = slower growth, strongly negative scores also mark growth inhibition (complete suppression), active = hit call of the paper
In short: (§1)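 Yeast (Saccharomyces cerevisiae BY4741 and AD1-9) was grown in rich medium in microtiter plates from a starting OD600 of 0.065, with optical density read every 15 min over 24 hours. The growth sensitivity score was the difference between compound and solvent-only means, divided by the solvent-only standard deviation. Every experiment had eight solvent-only wells.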

[4] = test system: S. cerevisiae BY4741 (wild-type), vegetative growth in YPD; assay: as above
In short: as §1

Row | Structure (SMILES) | CDA2-GFP sporulation assay sensitivity score [1] | HIS4 meiotic recombination assay sensitivity score [2] | growth sensitivity score [3] | growth sensitivity score [4]
1 | CCN1CC(CCN2CCOCC2)C(c2ccccc2)(c2ccccc2)C1=O (stereo not given) [Doxapram hydrochloride] (stock concentration (mM, diluted 1:100): 10.4) | -0.58 | 1.8 | -0.91 | -0.29
2 | C=CCc1ccc(O)c(-c2ccc(O)c(CC=C)c2)c1 [Honokiol] (stock concentration (mM, diluted 1:100): 10.1) | 0.56 | -1.68 | – | –
3 | CC(C)[C@H](N)C(=O)OCCOCn1cnc2c(=O)nc(N)[nH]c21 [Valaciclovir hydrochloride] (stock concentration (mM, diluted 1:100): 9) | 0.8 | 0.04 | -0.28 | 0.36
4 | NC1CCN(c2cccc(Cl)n2)CC1 (stock concentration (mM, diluted 1:100): 10) | 13.8 (active) | 2.37 | -0.47 | -0.16
5 | c1ccc(-c2ccc(C(c3ccccc3)n3ccnc3)cc2)cc1 (stereo not given) [Bifonazole] (stock concentration (mM, diluted 1:100): 10) | 0.04 | -0.93 | – | –
6 | COC(=O)C1=C(C)NC(C)=C(C(=O)OC)C1c1ccccc1[N+](=O)[O-] [Nifedipine] (stock concentration (mM, diluted 1:100): 10.7) | 3.14 | 1.3 | 60 (active) | 4.28 (active)
